From PubChem BioAssay AID800 (PCMD, 2007)
Hit rate of the full screen: of about 220,000 compounds, about 650 (0.3%) were called active. No stated cut-off is given here; in the data, active means inhibition above about 40%; inactive means the rest. Many of the other results were omitted from the sample, so actives are more common in it than they were.

Target: Coagulation factor XII (Homo sapiens) (UniProt P00748)
Assay: coagulation factor XIIa activity inhibition – biochemical, 1536-well, primary screen (AID 800);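 further: 0% = enzyme with no compound and 100% = blank without enzyme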
Details: purified FXIIa, Boc-QGR-AMC fluorogenic substrate, 2 h; at 5 µM; stronger effect = higher value

Coagulation factor XII (Homo sapiens), sequence (P00748 20-372 limits assumed): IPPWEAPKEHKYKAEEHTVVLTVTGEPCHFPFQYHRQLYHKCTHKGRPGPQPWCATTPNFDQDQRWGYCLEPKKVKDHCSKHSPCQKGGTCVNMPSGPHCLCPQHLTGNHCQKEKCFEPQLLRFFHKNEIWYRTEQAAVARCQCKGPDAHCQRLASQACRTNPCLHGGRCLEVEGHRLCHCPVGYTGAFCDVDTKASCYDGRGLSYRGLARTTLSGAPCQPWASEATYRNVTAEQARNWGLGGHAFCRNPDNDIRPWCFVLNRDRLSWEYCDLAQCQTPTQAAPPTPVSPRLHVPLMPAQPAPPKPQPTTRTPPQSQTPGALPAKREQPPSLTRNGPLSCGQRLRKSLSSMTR
Coagulation factor XII (Homo sapiens), sequence (P00748 373-615 limits assumed): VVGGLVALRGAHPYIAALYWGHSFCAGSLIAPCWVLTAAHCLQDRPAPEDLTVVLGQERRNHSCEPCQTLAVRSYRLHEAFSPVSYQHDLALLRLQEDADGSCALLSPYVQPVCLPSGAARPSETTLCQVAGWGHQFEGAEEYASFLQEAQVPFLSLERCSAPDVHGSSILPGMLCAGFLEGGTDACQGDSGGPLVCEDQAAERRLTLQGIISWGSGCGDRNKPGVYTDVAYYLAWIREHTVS

Structure (SMILES)	inhibition
COc1ccc(C(CC(=O)N2CCN(c3ccccc3)CC2)c2c(O)cc(OC)cc2OC)cc1 (centres undefined)	1.72% (inactive)
COc1ccc(CN(C(=O)c2cccs2)c2nccs2)cc1OC	14.5% (inactive)
O=C(O)C1CCN(C(=O)c2cc(F)cc3c2OCOC3)CC1	4.37% (inactive)
CCOC(=O)C(=CNNc1ccsc1C(=O)OC)C(=O)OCC	8.52% (inactive)
CCOC(=O)CSc1nc(C)c(Oc2ccc(Cl)cc2Cl)c(=O)[nH]1	10.3% (inactive)
O=C(CS(=O)(=O)c1cn(Cc2cccc(F)c2)c2ccccc12)N1CCCCC1	14.4% (inactive)
O=C(COC(=O)CCc1nc2ccccc2c(=O)[nH]1)Nc1ccc(N2CCOCC2)cc1	1.95% (inactive)
S=c1[nH]c2ccccc2c2ccccc12	2.88% (inactive)
COc1c(O)cc2oc(-c3ccc(O)c(O)c3)cc(=O)c2c1O	2.88% (inactive)
CCOC(=O)c1c(NC(=O)c2ccc(Br)o2)sc2c1CCCC2	44% (active)
O=C(O)CCn1c(O)c(C=C2N=c3ccccc3=N2)sc1=S	12.8% (inactive)
CCOc1cc(CN2CCN(C(=O)CC(C)C)CC2)ccc1OC	-3.42% (inactive)
Cc1nc(=O)c(-c2ccccc2)c(C)n1-c1ccc(Br)cc1	7.02% (inactive)
Cc1ccccc1NC(=O)Nc1ccccc1N1CCCCC1	5.71% (inactive)
COc1ccc(C2/C=C\CN(S(=O)(=O)c3cccs3)CC(=O)N2Cc2ccc(F)cc2)cc1 (centres undefined)	9.45% (inactive)
C/C=C(/C)C(=O)O[C@@H]1c2cc3c(c4c2[C@@]2(CO4)C(=O)C(OC)=C(OC)C=C2C[C@@H](C)[C@H]1C)OCO3	12.9% (inactive)
CCN(CC(=O)Nc1ccc(S(=O)(=O)N2CCCC2)cc1)CC(=O)Nc1cccc(OC)c1	3.63% (inactive)
N#Cc1c(NCCO)ccc([N+](=O)[O-])c1NCCO	12.3% (inactive)
CCCC[C@@H]1CN=C(N)N1CCc1cc(C(F)(F)F)cc(C(F)(F)F)c1	2.17% (inactive)
Brc1ccc(-c2nn[nH]n2)cc1	12.5% (inactive)

Structure (SMILES)	inhibition
CC(C)C(=O)N1CCC2(CC1)Oc1ccc(F)cc1C(=O)C21CC(c2ccccc2)=NO1 (centres undefined)	8.49% (inactive)
CC1Cc2ccccc2N1CC(=O)Nc1ccc(S(N)(=O)=O)cc1 (centres undefined)	7.97% (inactive)
Cc1ccc(NNC(=O)c2cccs2)cc1Cl	8.48% (inactive)
C=C(C)C(=O)Nc1cccc(C2=NOC3(C2)C[C@H](C(N)=O)N(C(=O)C(c2ccccc2)c2ccccc2)C3)c1 (some centres undefined)	0.36% (inactive)
Cc1noc(C)c1C(=O)OCC(=O)N1CCN(S(=O)(=O)c2ccc3ccccc3c2)CC1	1.83% (inactive)
CCc1nnc(NC(=O)CCC(=O)NCc2ccccc2OC)s1	15% (inactive)
CCOC(=O)c1c(N)sc2c1CCCC2=O	5.97% (inactive)
CC(C)c1nc(SCC(=O)NC(=O)NC(C)(C)C)n[nH]1	12.8% (inactive)
CN(c1ccccn1)c1ncnc2[nH]ncc12	3.53% (inactive)
COc1ccc2[nH]c(C(=O)Nc3ccccc3Cl)cc2c1	6.03% (inactive)
CCc1nnc(NC(=O)CCC(=O)O)s1	13.2% (inactive)
CCN(CC)CCC(c1ccc2c(c1)OCO2)c1c(OC)cc(OC)c2c(-c3ccccc3)cc(=O)oc12 (centres undefined)	8.45% (inactive)
CCOC(=O)c1cn(CC)c2cc(F)c(F)cc2c1=O	4.45% (inactive)
O=C(NCc1cccnc1)c1cnc2ccccc2n1	8.13% (inactive)
C=CCn1c(=S)sc2c(=O)[nH]c(C)nc21	1.68% (inactive)
C=CCC1(C#N)C(=S)NC(C)=C(C(=O)OCC)C1c1ccccc1 (centres undefined)	6.96% (inactive)
COc1ccc2oc(N)c(C=O)c(=O)c2c1	8.71% (inactive)
Cc1ccc(C2=C/C(=C\c3cccnc3)C(=O)O2)cc1	10.9% (inactive)
Cc1cc(-n2cnc(-c3cn(C)nc3C)n2)no1	11.1% (inactive)
CCc1cccc(CC)c1NC(=S)Nc1ccc2cn[nH]c2c1	10% (inactive)

Structure (SMILES)	inhibition
CN(c1ccc(OCC(=O)NC2=NCCS2)cc1)S(=O)(=O)c1ccc(F)cc1	7.4% (inactive)
COc1ccc(CCNC(=O)CCn2c(=O)c3ccccc3n(CC(=O)NCC3CCCO3)c2=O)cc1OC (centres undefined)	40% (active)
O=C1CCC(=O)N(O)CCCCCNC(=O)CCC(=O)N(O)CCCCCNC(=O)CCC(=O)N(O)CCCCCN1	6.14% (inactive)
O=C(NN1C(=O)C2CCCCC2C1=O)c1ccco1 (centres undefined)	5.14% (inactive)
O=c1[nH]nc(SCCS(=O)(=O)c2ccc(F)cc2)n1-c1ccccc1C(F)(F)F	6.99% (inactive)
COCCN(C(=S)Nc1cccc(Cl)c1C)C(C)c1ccco1 (centres undefined)	6.59% (inactive)
Cc1ccc2c(c1)nnc1nnc(SCC(=O)O)n12	5.33% (inactive)
CN(C)/C=C1\C=C(c2ccccc2)OC1=O	49.5% (active)
NC(=O)C1=C[C@@H](c2csc3ccccc23)C[C@@H](OCc2ccc(CO)cc2)O1	5.57% (inactive)
C#CCOCCOCCOCCNc1nc(N2CCN(C(=O)[C@H](CCC(=O)O)n3cc(C(N)CO)nn3)CC2)nc(N2CCN(C(=O)[C@H](CCCCN)n3cc(C(N)CC(C)C)nn3)CC2)n1 (some centres undefined)	5.53% (inactive)
O=C(Nc1cccc(S(=O)(=O)NC2=NCCC2)c1)C1CCCCC1	14.4% (inactive)
CCOc1ccc(C2c3[nH]c4ccccc4c3CCN2Cc2cccn2-c2ncccn2)cc1 (centres undefined)	4.53% (inactive)
Cc1cc(Cl)ccc1NNC(=O)c1snnc1C	7.13% (inactive)
O=C(CSC(=S)N1CCCCC1)c1c(F)cccc1F	6.72% (inactive)
COC(=O)CCCC1=CC2=CC(=O)C(C)(OC(=O)c3cccs3)C(=O)C2=CN1CC(C)C (centres undefined)	7.73% (inactive)
NC(=O)c1nnsc1-c1ccc(-c2snnc2C(N)=O)cc1	-1.04% (inactive)
CSc1nnc(SCc2nc3sc(C(=O)O)c(C)c3c(=O)[nH]2)s1	10.1% (inactive)
c1ccc(-n2cccc2)c(N2CCCCC2)c1	46.9% (active)
COc1ccc(OCC(=O)N2CCN(C(=O)c3cccs3)CC2)cc1	0.82% (inactive)
